In PubChem BioAssay AID624330 (Southern Research Specialized Biocontainment Screening …, 2012):
About 2,100 (0.62%) of roughly 340,000 compounds were called active.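 The calls were made as follows: active = first-screen hits whose inhibition reached a set limit at any dose in the follow-up dose series; inconclusive = inhibition above the set first-screen limit but never retested; inactive = the rest.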 A selection follows. Entries with a potency or affinity are not part of this list.

molecular target: Rac GTPase-activating protein 1 (Homo sapiens) (UniProt Q9H0H5); assay: blockers of MgcRacGAP-driven Rac1 GTP hydrolysis – biochemical, ADP Hunter fluorescence, primary and confirmatory, confirmation (AID 624330); settings: MgcRacGAP-stimulated Rac1 GTP hydrolysis, at 30 µM, active compounds read high, GST-tagged Rac1 F28L mutant substrate;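 also: fluorescence reports GDP produced by GAP-driven GTP hydrolysis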
Sequence (Q9H0H5 whole entry, looked up): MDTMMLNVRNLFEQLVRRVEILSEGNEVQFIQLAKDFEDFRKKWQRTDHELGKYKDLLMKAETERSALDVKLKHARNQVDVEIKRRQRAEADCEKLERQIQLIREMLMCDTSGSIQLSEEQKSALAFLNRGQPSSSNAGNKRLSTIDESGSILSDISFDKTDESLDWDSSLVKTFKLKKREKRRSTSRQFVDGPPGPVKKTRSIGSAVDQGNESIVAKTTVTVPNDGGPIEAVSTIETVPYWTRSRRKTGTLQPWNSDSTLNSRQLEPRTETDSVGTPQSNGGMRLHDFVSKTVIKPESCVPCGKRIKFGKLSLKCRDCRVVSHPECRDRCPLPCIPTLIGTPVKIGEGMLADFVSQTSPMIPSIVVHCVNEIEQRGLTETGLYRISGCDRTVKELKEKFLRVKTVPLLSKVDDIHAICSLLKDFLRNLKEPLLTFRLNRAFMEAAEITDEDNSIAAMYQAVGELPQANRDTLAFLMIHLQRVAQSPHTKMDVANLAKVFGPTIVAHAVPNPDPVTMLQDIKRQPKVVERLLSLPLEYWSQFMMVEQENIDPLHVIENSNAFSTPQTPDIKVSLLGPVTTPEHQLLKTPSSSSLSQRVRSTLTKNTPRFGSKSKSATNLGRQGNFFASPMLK

inhibition, inactive:
CCOC(=O)C(=NC(C)CC)NNc1ccc(Br)cc1 (stereo not drawn) 9.58%
O=C(CN1CCN(C(=O)c2ccco2)CC1)Nc1cccc([N+](=O)[O-])c1 4.6%
O=[N+]([O-])c1cccc(CN2CCN(c3ncccn3)CC2)c1 25.4%
O=C(c1c(Cl)cccc1Cl)N1CCCCCC1 7.13%
O=[N+]([O-])c1ccc(S(=O)(=O)N2CCN(Cc3ccco3)CC2)cc1 15.9%
O=C(c1c(Cl)cccc1Cl)N1CCN(c2ncccn2)CC1 14.4%
O=[N+]([O-])c1ccc(N2CCN(Cc3cccc([N+](=O)[O-])c3)CC2)cc1 0.8%
O=C(c1ccco1)N1CCN(Cc2cccc(F)c2)CC1 14.6%
O=[N+]([O-])c1cccc(CN2CCCCCC2)c1 10.9%
C[C@H](NC(=O)C1CC(=O)N(c2ccc3c(c2)OCCO3)C1)C(=O)N1CCCCC1 (stereo partly drawn) 7.93%
CCC(CC)NC(=O)COC(=O)c1cc(Br)ccc1Cl 7.43%
CC(C)NC(=O)CN(Cc1ccc(F)cc1)C(=O)CCC(=O)Nc1ccccn1 4.82%
CC(=O)c1ccc(N=Nc2ccc(C)cc2)cc1 3.59%
COc1ccc(C(C)=O)cc1CN1C(=O)NC2(CCCCCC2)C1=O -0.57%
Cc1ccc(S(=O)(=O)N(C)CCN(C)S(=O)(=O)c2ccc(C)cc2)cc1 6.45%
Cc1cccc(OCC(=O)N(Cc2ccc(F)cc2)C2CCS(=O)(=O)C2)c1C (stereo not drawn) 9.11%
O=C(N/N=C/C(Cl)=C/c1ccccc1)c1ccccn1 2.22%
COc1ccc(-c2csc3nc(C)n(-n4cccc4)c(=O)c23)cc1OC 2.59%
CCCCOC(=O)C1=C(C)Nc2ncnn2C1c1ccc(OCC)c(OC)c1 (stereo not drawn) 4.44%
COC(=O)c1ccc(NC(=S)Nc2ccc3ccccc3c2)cc1 15.3%
O=C(NNC(=O)C1CC=CCC1)c1ccccc1O (stereo not drawn) -10.1%
O=C(NC(=S)Nc1ccc(F)cc1)C1CCCCC1 6.1%
COC(=O)c1ccc(NC(=S)Nc2ccccc2)cc1 5.58%
CC(=O)Nc1ccc(NC(=S)NC(=O)C2CCCC2)cc1 9.09%
O=C(Nc1nccs1)C1CC=CCC1 (stereo not drawn) 0.32%
Cc1nn(Cc2ccccc2)c(C)c1NC(=O)CSc1nnc(-c2cc(Cl)ccc2O)n1C 3.78%
COc1ccccc1-c1nnc(SCC(=O)c2c(N)n(C3CC3)c(=O)[nH]c2=O)o1 4.98%
O=C(CCC1CCCN(C(=O)c2ccc3c(c2)OCO3)C1)NCc1ccc(F)c(F)c1 (stereo not drawn) 6.44%
CCCC(=O)Nc1c(-c2ccccc2)c(=O)c(C)nn1-c1ccccc1 -2.47%
Cc1cccc(NC(=O)CSCc2cc(=O)n3c(C)csc3n2)c1C -9.75%
CCOCCCNCC(=O)NC1(C)C2CCC(C2)C1(C)C (stereo not drawn) 14.5%
CCOCCCNC(=O)C(=O)NCCCOCC 6.87%
CC(NC(=O)CNC(=O)c1cccc(Cl)c1)c1ccccc1 (stereo not drawn) 0.16%
CCCCNc1c(-c2ccc(-c3ccc(C(C)=O)cc3)c(OC)c2)nc2cc(C)ccn12 4.91%
Cc1c(Cc2ccccc2)c(=O)oc2c(C)c(OCC(=O)N[C@@H](Cc3ccccc3)C(=O)O)ccc12 1.68%
C[C@@H]1CN([C@@H](C)CO)C(=O)c2cc(NC(=O)Nc3ccc4c(c3)OCO4)ccc2O[C@H]1CN(C)S(=O)(=O)c1cn(C)cn1 11.5%
COc1ccc2c(c1)CC=C1C2CCC2(C)C(=O)C(=NO)CC12 (stereo not drawn) 5.55%
CC12CCC3C(=CCc4cc(O)ccc43)C1CC(=NO)C2O (stereo not drawn) 27.1%
Oc1c(Br)cc(/C=N/n2c(-c3ccccc3)n[nH]c2=S)cc1Br 17.3%
CCc1n[nH]c(=S)n1/N=C/c1cc(Br)c(O)c(OC)c1 14.8%
COc1cc(/C=N/N2C(=O)CSC2=S)cc(Br)c1O 24.4%
COc1cc(/C=N/N2C(C)CCCC2C)cc(Br)c1O (stereo not drawn) 10.5%
CCN=c1scc(C)n1/N=C/c1ccc(O)c(O)c1O -35.3%
Cc1nnc(C)n1/N=C/c1cc(Br)cc(Br)c1O 13.7%
COc1cc2ncnc(NCc3ccc(F)cc3)c2cc1OC 5.92%
COc1ccc(-n2cnnc2SCC(=O)Nc2cc(C)on2)cc1 0.92%
Cc1nn(-c2nc3ccccc3[nH]2)c(N)c1-c1ccc(Cl)cc1 14.1%
COc1ccc(NC(=O)[C@@H]2CCCN2S(=O)(=O)c2cccc3cccnc23)cc1 7.98%
Cc1c(N2C(=O)CSC2c2ccc(F)cc2)c(=O)n(-c2ccccc2)n1C (stereo not drawn) -1.84%
Cc1cc(C)n(CC(=O)N2N=C(C(F)F)CC2(O)C(F)F)n1 (stereo not drawn) 5.91%
O=C(CC1C[C@H](C(=O)N2CCCCC2)[C@@]2(CCc3ccccc3)c3[nH]c4ccccc4c3CCN2C1=O)NCCc1ccccn1 (stereo partly drawn) 10.2%
Cc1ccc(-n2c(=S)[nH]c3sc4c(c3c2=O)CCc2ccccc2-4)cc1 4.2%
CCCn1c(=S)[nH]c2sc3c(c2c1=O)CCCC3 2.13%
CCOc1ccc(-n2c(=O)[nH]c3sc4c(c3c2=O)CCCC4)cc1 12.1%
C=CCn1c(=S)[nH]c2sc3c(c2c1=O)CCCC3 13.8%
CN(C)CCCn1c(=S)[nH]c2sc3c(c2c1=O)CCCC3 26.2%
CCn1c(=S)[nH]c2sc3c(c2c1=O)CCCC3 47.9%
COCCCn1c(=S)[nH]c2sc3c(c2c1=O)CCCS3 7.39%
C=CCn1c(=S)[nH]c2sc3c(c2c1=O)CCC3 14.3%
COc1ccc(/C(C)=N/NC(=S)Nc2cc(C)ccc2C)cc1 -5.64%
CCOC(=O)C1C(=O)CC(C)(O)C(C(=O)OCC)C1c1ccc([N+](=O)[O-])cc1 (stereo not drawn) 11.4%
COc1ccc(N2CCN(c3nc4cc(C)ccc4cc3C=O)CC2)cc1 2.5%
Cc1ccc(C2=NN(C(=O)CSc3nc4ncc(Cl)cc4[nH]3)C(c3ccco3)C2)cc1 (stereo not drawn) 5.98%
C/C(=N\NC(=O)Cn1cnc2ccccc21)c1cccs1 4.15%
COc1ccc2c3n(nc2c1)CCN=C3c1ccc(C)cc1 4.94%
COc1cccc(-c2cc(C(=O)NC3CCCCC3)no2)c1 6.22%
O=C(NCc1ccccc1)C12CC3CC(CC(Br)(C3)C1)C2 5.84%
O=C1CCC(=O)N(c2ccccc2)N1 3.91%
O=C1CCN(S(=O)(=O)c2ccccc2)N1 -45.5%
Cc1[nH]c(-c2ccc(F)cc2)cc1C(=O)N1CCN(c2cccc(Cl)c2)CC1 21.1%
COC(=O)Cn1ccc(N(C)C)c(C#N)c1=O -1.06%
CCOC(=O)N1CCN(Cc2nc(-c3ccc(Cl)cc3)no2)CC1 0.28%
CC(C)Oc1cccc(C(=O)NC(=S)Nc2ccc(Cl)c(C(=O)O)c2)c1 0.71%
O=C(CCNC(=O)C1CCN(S(=O)(=O)c2ccc(F)cc2)CC1)NCCc1ccc(Cl)cc1 1.71%
CCCN(CC(=O)Nc1ccc(F)c(F)c1F)C(=O)c1ccc2c(=O)n3c(nc2c1)CCC3 1.86%
N#CCCn1cc(CNC2CCC(O)CC2)c2ccccc21 (stereo not drawn) 3.99%
CC1(Cc2cn(CCC#N)c3ccccc23)OCCO1 15.8%
CCCCCC(=O)NC(NC(=S)NC1CCS(=O)(=O)C1)C(Cl)(Cl)Cl (stereo not drawn) 8.9%
Cc1cccc(OCCSc2nc(N)cc(N)n2)c1 25.9%
O=C(N/N=C/c1ccc[nH]1)c1ccc([N+](=O)[O-])cc1 13.2%
O=[N+]([O-])c1ccc(C=NNc2ccccc2)cc1 0.7%
Nc1c(N(CCO)C(=O)C2CCCC2)c(=O)[nH]c(=O)n1Cc1ccccc1 2.35%
Cc1cc(C)cc(NC(=O)C2(c3ccccc3)CC2(Cl)Cl)c1 (stereo not drawn) 8.14%
COc1ccc(/C=N/N2CCN(C3c4ccccc4-c4ccccc43)CC2)cc1O 11.6%
CN(C(=O)CSc1nc2[nH]ncc2c(=O)[nH]1)c1ccccc1 2.08%
Cc1ccc(O)c(/C=N/NC(=O)c2[nH]ncc2Br)c1 0.98%
CC1(C)CC(=O)C(C=Nc2ccc3[nH]ncc3c2)=C(O)C1 6.45%
Brc1ccc2[nH]ncc2c1 3.94%
C=CCOc1ccc(C=Nc2ccc(OC)cc2)c(O)c1 12%
Oc1c(Br)cc(Br)cc1C=Nc1ccc2[nH]ncc2c1 17.9%
COc1cccc(N=Cc2ccc(O)cc2O)c1 8.51%
CCOC(=O)c1nc(NNC(C)=O)sc1C 0.96%
Cc1nc2nc(-c3cccs3)[nH]c2cc1Br 10.5%
Cc1cccc(NC(=O)c2nc(-c3ccccc3)n(-c3ccccc3)n2)c1C 10.4%
Cc1nnc(CN(C)C(=O)CC2C(=O)NCCN2Cc2ccccc2C)o1 (stereo not drawn) -0.43%
Cc1nc(CNS(=O)(=O)c2cc(C)c(C)cc2C)cs1 10.2%
Nc1ccc(SCc2cccnc2)cc1 14%
CC(C)(C)OC(=O)N1CCN(C(=O)c2[nH]cnc2C(=O)Nc2ccc(Cl)cc2)CC1 8.41%
